According to ChEMBL document CHEMBL3988442, “University of Dundee, Small-Polar-MMV Screening Library” (2021):

Biological target: AMP-activated protein kinase, AMPK (Homo sapiens) (UniProt P54646+O43741+P54619+Q9UGJ0+Q9Y478+Q13131+Q9UGI9)
Assay: AMP-dependent Kinase enzyme assay. An in vitro enzyme assay that detects ADP turnover that is directly proportional to AMPK activity. This uses naive AMPK that is activated during the assay with MK-8722
Assay type: functional
Design: scale not given: direction of the effect not stated beside the values
Settings: 30 µM

Structure (SMILES)	Percent Effect
CC(Cn1ccnc1)NC(=O)NCCN1CCCCCC1=O (stereo not given)	0.204%
CCn1nc(C)c(NC(=O)CN(C)C(C)c2ccon2)c1C (stereo not given)	-1.21%
COc1ccc(CC2(CO)CCN(c3cc(C#N)ccn3)CC2)cc1	112%
CN(CCCO)Cc1cc(Cl)ccc1OCC(O)CN1CCCCCC1 (stereo not given)	-10.6%
CN1C[C@@H]2CC[C@H](CC1=O)N2C(=O)c1cc2ccccc2[nH]c1=O	5.77%
CSc1ccc(NC(=O)Cn2cc(N)cn2)cc1	-79.3%
CCc1ccc(CCC(=O)N2CCC(=O)Nc3cccnc32)cc1	0.539%
CCCOC1CCCN(c2ncnc3c2CCN(C(=O)C2CC2)C3)C1 (stereo not given)	3.46%
O=S(=O)(c1cccnc1)N1CCCCC1CCN1CCOCC1 (stereo not given)	16.1%
CC(C)c1noc(OCC(=O)N2CCCCC2C)n1 (stereo not given)	-1.04%
Fc1cccc(CN2CCC[C@H](Cn3nnc(-c4ccccn4)n3)C2)c1	9.12%
COCc1nc(C2CC2)nn1-c1cc(Cl)ccc1OC	-8.6%
CCc1oc(C(=O)NC(C)Cc2cnccn2)cc1CN1CCCC1 (stereo not given)	0.442%
CCNC(=O)c1ccc(NC(=O)N(C)Cc2cc(C)on2)c(C)c1	10.2%
CN(C)S(=O)(=O)NC1CCCc2c1cnn2-c1ccc(C(C)(C)C)cc1 (stereo not given)	88.7%
CN(CCc1ccccn1)C(=O)Nc1cccnc1-n1cccn1	-3.54%
Cc1cc(C(N)=O)ccc1NC(=O)N1CCN(c2cccs2)CC1	-2.73%
CC(=O)c1cnc(NCCN2CCCC(c3ccccc3)C2)nc1C (stereo not given)	-7.52%
CC(C)Cc1cc(C(=O)N2CCC(Cc3cnn(C)c3)C2)cc(O)n1 (stereo not given)	-2.83%
CN(C)C(=O)CN1CCN(c2cc(N3CCCC3CO)ncn2)CC1 (stereo not given)	-0.698%
